SMILES strings stand for the structures. The panel holds about 83,000 compounds, 20% with a hit somewhere; the sample as a whole holds those more often.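 Cells were grown in 96-well plates and exposed to the test compound at a single concentration for 48 hours; results are reported as percent growth, with values below 10 considered active.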 Unmarked numbers belong to inactive results. Calls of active or inactive are those of the source.

The record followed here is PubChem BioAssay (NCI).

Test systems include SR leukemia; RPMI-8226 leukemia; OVCAR-8 ovarian; OVCAR-5 ovarian; OVCAR-4 ovarian; SK-OV-3 ovarian; IGROV1 ovarian; OVCAR-3 ovarian; HS 578T breast; NCI/ADR-RES ovarian; T-47D breast; BT-549 breast; MDA-MB-435 melanoma; SW-620 colon; MCF7 breast; HCT-116 colon; HCC-2998 colon; KM12 colon.
What all share (experiment): NCI-60 one-dose screen, 48 h (100 = growth as untreated, 0 = no growth, -100 = all killed)
Holding throughout (settings): 10 µM unless noted

Consider `Cc1ccc(-c2cc3nc(C(Cl)Cl)nc(C)n3n2)cc1`, for which the growth in the assay on SR leukemia was 113%; in the assay on RPMI-8226 leukemia it was 94.6%; in the assay with OVCAR-8 ovarian, 102%; with OVCAR-5 ovarian, 104%; in the assay with OVCAR-4 ovarian it was 118%; with SK-OV-3 ovarian, 84.2%. Also, the growth in the assay on IGROV1 ovarian was 72.2%; in the assay with OVCAR-3 ovarian, 104%; with HS 578T breast, 107%; in the assay on NCI/ADR-RES ovarian, 110%; with T-47D breast, 94.6%; in the assay with BT-549 breast, 115%. In addition, the growth in the assay on MDA-MB-435 melanoma was 110%; with SW-620 colon, 107%; in the assay on MCF7 breast it was 88.3%; with HCT-116 colon, 108%; with HCC-2998 colon it was 115%; with KM12 colon, 99.1%.
As to `N#Cc1cccc(CN2CCC3=C(C2)C(=O)N(Cc2ccc(Cl)cc2)C2=NCCN23)c1`, the growth is 32.9% in the assay with SR leukemia; 17% in the assay with RPMI-8226 leukemia; 20.2% with OVCAR-8 ovarian; 38.6% with OVCAR-5 ovarian; 20.4% with OVCAR-4 ovarian; 27.8% with SK-OV-3 ovarian. For the same molecule, the growth in the assay on IGROV1 ovarian was 54.4%; in the assay with OVCAR-3 ovarian it was 23.4%; in the assay with HS 578T breast, 45.5%; in the assay with NCI/ADR-RES ovarian it was 13.5%; in the assay on T-47D breast it was 23.7%; in the assay with BT-549 breast, 45.4%. Also, the growth is 19.9% in the assay on MDA-MB-435 melanoma; 33% in the assay with SW-620 colon; 14.1% with MCF7 breast; 19.6% in the assay with HCT-116 colon; 17.6% in the assay on HCC-2998 colon; 40.9% in the assay with KM12 colon.
For `CN(C)C(=O)c1cc(-c2ccc3ncnc(NCc4ccccc4)c3c2)cnc1N`, the growth was 89.3% with SR leukemia; 50.5% in the assay on RPMI-8226 leukemia; 97.3% in the assay with OVCAR-8 ovarian; 62.9% with OVCAR-5 ovarian; 80.7% in the assay on OVCAR-4 ovarian; 110% in the assay with SK-OV-3 ovarian. In addition, the growth is 34.2% in the assay on IGROV1 ovarian; 85.1% with OVCAR-3 ovarian; 81.8% with HS 578T breast; 104% in the assay with NCI/ADR-RES ovarian; 62% in the assay with T-47D breast; 111% in the assay on BT-549 breast. Further, the growth with MDA-MB-435 melanoma is 99.2%; with SW-620 colon it was 102%; with MCF7 breast it was 77.5%; in the assay with HCT-116 colon it was 101%; with HCC-2998 colon, 102%; with KM12 colon, 101%.
On to `CN1CCN(Cc2ccc(NC(=O)c3cncc(C#Cc4cnc5ccc(OCC(C)(C)O)nn45)c3)cc2C(F)(F)F)CC1`, for which the growth was -7.52% (active) with SR leukemia; -27.6% (active) in the assay on RPMI-8226 leukemia; 6.58% (active) in the assay with OVCAR-8 ovarian; -3.05% (active) in the assay on OVCAR-5 ovarian; -2.05% (active) in the assay on OVCAR-4 ovarian; -13.3% (active) in the assay with SK-OV-3 ovarian. For the same molecule, the growth in the assay on IGROV1 ovarian is -17.3% (active); in the assay on OVCAR-3 ovarian it was -56.5% (active); in the assay on HS 578T breast, -36.9% (active); with NCI/ADR-RES ovarian, 33.9%; with T-47D breast it was -17.6% (active); in the assay on BT-549 breast, -20.1% (active). The growth in the assay on MDA-MB-435 melanoma was -86.8% (active); in the assay with SW-620 colon it was -16.1% (active); in the assay with MCF7 breast, -66.3% (active); in the assay with HCT-116 colon it was -51% (active); in the assay with HCC-2998 colon it was -34.3% (active); in the assay on KM12 colon, 1.72% (active).
For `O=C(c1ccc(Cl)cc1)C1[C@H](c2ccc(Cl)cc2)[C@@H](c2ccccc2)NC12C(=O)Nc1ccccc12` (some centres undefined), the growth in the assay with SR leukemia was 3.54% (active); with RPMI-8226 leukemia it was 40.1%; in the assay with OVCAR-8 ovarian it was 64%; in the assay on OVCAR-5 ovarian, 71%; in the assay with OVCAR-4 ovarian, 59.7%; in the assay on SK-OV-3 ovarian, 102%. In addition, the growth in the assay with IGROV1 ovarian was 44.9%; in the assay on OVCAR-3 ovarian, 47.7%; with HS 578T breast, 67.1%; in the assay with NCI/ADR-RES ovarian, 52.2%; in the assay on T-47D breast it was 40.1%; in the assay on BT-549 breast, 96.1%. The growth with MDA-MB-435 melanoma is 49.1%; in the assay on SW-620 colon it was 54%; in the assay on MCF7 breast, 13.2%; in the assay on HCT-116 colon, 26.1%; in the assay on HCC-2998 colon it was 34.5%; in the assay on KM12 colon it was 30.7%.
Regarding `Cn1ccnc1C(=O)/C=C/c1ccc(CNC(=O)c2ccc(S(F)(F)(F)(F)F)cc2)cc1`, the growth in the assay with SR leukemia was 4.16% (active); with RPMI-8226 leukemia, -10.9% (active); in the assay with OVCAR-8 ovarian it was 26.4%; with OVCAR-5 ovarian, 22.4%; in the assay with OVCAR-4 ovarian, 35.6%; with SK-OV-3 ovarian, 66.8%. Further, the growth in the assay on IGROV1 ovarian is 16.7%; with OVCAR-3 ovarian, 16.8%; in the assay with HS 578T breast, 23%; in the assay with NCI/ADR-RES ovarian, 12.2%; in the assay on T-47D breast it was 25%; in the assay on BT-549 breast it was 35.6%. Moreover, the growth was 55.5% in the assay on MDA-MB-435 melanoma; 9.31% (active) with SW-620 colon; 13.3% in the assay on MCF7 breast; -17.1% (active) in the assay on HCT-116 colon; 11.5% in the assay with HCC-2998 colon; 13% in the assay on KM12 colon.
Consider `COc1ccc(-c2nc(C(Cl)Cl)nc3cc(-c4ccccc4)nn23)cc1`, for which the growth was 4.09% (active) with SR leukemia; 14.9% in the assay with RPMI-8226 leukemia; -34.3% (active) in the assay on OVCAR-8 ovarian; -12.9% (active) with OVCAR-5 ovarian; -15.3% (active) in the assay with OVCAR-4 ovarian; -29.7% (active) with SK-OV-3 ovarian. In addition, the growth with IGROV1 ovarian is 2.02% (active); in the assay with OVCAR-3 ovarian, -33.9% (active); in the assay with HS 578T breast it was -6.94% (active); in the assay on NCI/ADR-RES ovarian, 9.82% (active); in the assay with T-47D breast, 45.8%; with BT-549 breast it was 38.4%. Moreover, the growth is -30.3% (active) in the assay on MDA-MB-435 melanoma; -23.9% (active) in the assay on SW-620 colon; 29.3% in the assay on MCF7 breast; 1.5% (active) in the assay on HCT-116 colon; -37.8% (active) with HCC-2998 colon; -2.28% (active) in the assay on KM12 colon.
For the molecule `COc1c(N2CC3CCCNC3C2)c(F)cc2c(=O)c(C(=O)N/N=C/c3c[nH]c4ccccc34)cn(C3CC3)c12` (centres undefined), the growth is -12.2% (active) with SR leukemia; 78.2% with RPMI-8226 leukemia; 99% in the assay on OVCAR-8 ovarian; 116% in the assay with OVCAR-5 ovarian; 106% in the assay on OVCAR-4 ovarian; 130% in the assay on SK-OV-3 ovarian. The growth was 97.9% in the assay with IGROV1 ovarian; 103% in the assay with OVCAR-3 ovarian; 110% with HS 578T breast; 104% in the assay on NCI/ADR-RES ovarian; 116% with T-47D breast; 100% with BT-549 breast. Further, the growth in the assay with MDA-MB-435 melanoma was 105%; in the assay on SW-620 colon, 90.7%; in the assay with MCF7 breast it was 55%; in the assay with HCT-116 colon, 56.7%; in the assay on HCC-2998 colon it was 119%; in the assay with KM12 colon, 98.7%.
